From PubChem
HT1080 IDH1KD tx – kills HT-1080 cells with IDH1 knockdown; HT-1080 IDH1 knockdown viability, ATP luminescence, 48 h; Potency, µM (highest dose often 46.1 µM), usual class: cytotoxic; actives 2% (n = 360,000); AID 686971
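Assay cells: HT-1080 with IDH1 knockdown, 750 per well, RPMI/5% FBS. Exposure: 48 h at 37 °C following 2 h pre-incubation. Read: CellTiter-Glo luminescence; fitted concentration-response, curve class assigned.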
KB-3-1 tox – kills parental KB-3-1 adenocarcinoma cells. AID 1347075. KB-3-1 viability, CellTiter-Glo ATP luminescence, 72 h. actives 1.4% (n = 400,000). Potency, µM (top dose mostly 46.1 µM), actives largely listed as cytotoxic; note: nearly all actives have a fitted effect of over 60% in size
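Cells are dispensed, compounds pinned in, plates held at 37 °C for 72 h, then CellTiter-Glo is added and luminescence read after 10 minutes. Cell line: parental KB-3-1 in phenol-red-free DMEM, 10% FBS.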
HT1080-NT tox – kills 2HG-producing HT-1080-NT fibrosarcoma cells. HT-1080-NT fibrosarcoma viability, CellTiter-Glo ATP luminescence, 48 h. actives 1.6% (n = 360,000). Potency, µM (highest dose often 46.1 µM), hits mostly cytotoxic;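 note: NT is the 2HG producing partner of a matched IDH1 knockdown line; nearly all actives have a fitted effect of over 55% in size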
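Viability of the 2HG-overproducing fibrosarcoma line after 48 hours of compound exposure at 37 degrees C was determined by luminescence with CellTiter-Glo, and concentration-effect curves were then fitted and categorized.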
KB-V1 cytotox – KB-V1 MDR subline cytotoxicity; Potency, µM (titrated, usually from 46.1 µM), hits mostly cytotoxic; AID 1347076; actives 3.4% (n = 400,000); KB-V1 MDR cells viability, CellTiter-Glo, 72 h; note: nearly all actives have a fitted effect of over 60% in size
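Drug-selected KB-V1 cells, grown in DMEM lacking phenol red with 10% FBS, receive compound titrations; after three days at 37 degrees C, surviving cell ATP is quantified by CellTiter-Glo luminescence and responses normalized and curve-fitted.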
MCF10A rereplic – induces DNA re-replication in MCF 10a normal breast cells; Potency, µM (titrated, usually from 46.1 µM), most hits filed as activators; actives 2.9% (n = 350,000); MCF 10A DNA re-replication, Hoechst nuclear intensity, 48 h; AID 624296; note: nearly all actives have a fitted effect of over 50% in size
SW480 rereplic – induces DNA re-replication in SW480 colon adenocarcinoma cells; SW480 DNA re-replication, Hoechst DNA content imaging, 48 h; Potency, µM (top dose mostly 46.1 µM), actives largely listed as activators; actives 1.8% (n = 340,000); AID 624297; note: nearly all actives have a fitted effect of over 55% in size
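Quantitative HTS format with DMSO vehicle controls; 48 hr drug incubation at 37 C, then 40 min Hoechst staining and scanning imager measurement at 405 nm excitation.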
Large screens that a line does not name were inactive; ! = not confirmed by another sample. This is a sample that favours compounds with a hit; in the whole collection about 8% have one here. Calls come from the whole dose curve; as a rule, active = well fitted curve in the direction sought with a large enough effect; inconclusive = small, poorly fitted or top-dose-only effect, or another doubt; inactive = no such curve, though single readings can be large; an effect the other way counts as inactive or inconclusive.

CN=c1scc(-c2cccs2)n1/N=C/c1ccc(O)c(O)c1O	HT1080 IDH1KD tx inconclusive, KB-3-1 tox inconclusive, KB-V1 cytotox inconclusive, SW480 rereplic inconclusive
CN(C)c1ccc(/C=C/c2cc(/C=C/c3ccc(N(C)C)cc3)c3ccccc3n2)cc1	none (no result: HT1080 IDH1KD tx, HT1080-NT tox, MCF10A rereplic, SW480 rereplic)
CCc1ccc(NC(=O)Cn2cnc3nc4c(cc3c2=O)CCCC4)cc1	none (no result: HT1080 IDH1KD tx, HT1080-NT tox, MCF10A rereplic, SW480 rereplic)
CCC12CN3CC(C)(CN(C1)C3c1c(C)n(C)c3ccccc13)C2=O (stereo not given)	none (no result: HT1080 IDH1KD tx, HT1080-NT tox, MCF10A rereplic, SW480 rereplic)
O=S(=O)(Nc1ccc(Cl)nn1)c1ccccc1	MCF10A rereplic 13µM, SW480 rereplic inconclusive
CC1CN(C(=O)c2cc3c(=O)n4ccccc4nc3s2)CC(C)O1 (stereo not given)	none
Cc1noc(C)c1C(=O)Nc1ccc(S(=O)(=O)N2CCC(C)CC2)cc1	KB-V1 cytotox inconclusive, SW480 rereplic 18µM
CC/C(=C(\c1ccccc1)c1ccc(OCCN(C)C)cc1)c1ccccc1	HT1080 IDH1KD tx inconclusive, HT1080-NT tox 16µM, KB-V1 cytotox inconclusive, MCF10A rereplic inconclusive, SW480 rereplic 1.3µM!
COc1cccc(CNC(=O)c2cc3oc4ccccc4c3n2C)c1OC	HT1080 IDH1KD tx inconclusive, KB-3-1 tox inconclusive, HT1080-NT tox inconclusive, KB-V1 cytotox 6.5µM, MCF10A rereplic inconclusive
O=C1Nc2cc(C(=O)NCCCN3CCOCC3)ccc2S/C1=C/c1ccccc1F	MCF10A rereplic inconclusive, SW480 rereplic inconclusive
CCC(C)(C)NC(=O)C(c1ccc(C)o1)N(C(=O)c1csnn1)c1cccc(F)c1 (stereo not given)	KB-V1 cytotox 16.4µM
O=S(=O)(c1ccc(NC(=S)N2CCCCC2)cc1)N1CCCCC1	KB-V1 cytotox inconclusive (no result: MCF10A rereplic, SW480 rereplic)
Cc1ccc(NC2=CC(=O)CC(c3ccco3)C2)c(N)c1 (stereo not given)	MCF10A rereplic 10µM
CCOc1ccccc1C1C2CCCCC2(O)CCN1C(=O)c1cccs1 (stereo not given)	KB-V1 cytotox 23µM
O=C(Nc1cccc(S(=O)(=O)N2CCCCC2)c1)c1ccccc1NS(=O)(=O)c1ccc(F)cc1	HT1080 IDH1KD tx 23.1µM, KB-3-1 tox inconclusive, HT1080-NT tox inconclusive, KB-V1 cytotox 20.6µM, MCF10A rereplic inconclusive, SW480 rereplic inconclusive
Cc1ccc(N(C(=O)c2csnn2)C(C(=O)NC(C)(C)C)c2ccncc2)cc1 (stereo not given)	MCF10A rereplic 9.2µM, SW480 rereplic 18µM
O=C(NCc1cccc(Cl)c1)C1CCN(S(=O)(=O)c2ccc(F)cc2)CC1	none
CNC(=O)c1c(NC(=O)c2nc(SCc3ccc(C)cc3)ncc2Cl)sc2c1CCCC2	none (no result: HT1080 IDH1KD tx, HT1080-NT tox, MCF10A rereplic, SW480 rereplic)
CC1CCN(S(=O)(=O)c2ccc3c(c2)N(CC(=O)N2CCN(c4ccc(Cl)cc4)CC2)C(=O)CO3)CC1	KB-V1 cytotox inconclusive (no result: HT1080 IDH1KD tx, HT1080-NT tox, MCF10A rereplic, SW480 rereplic)
COC(=O)c1[nH]c2c(c1C)C(=O)CC(c1cccs1)C2 (stereo not given)	HT1080 IDH1KD tx 1.03µM, KB-3-1 tox inconclusive, HT1080-NT tox 1.03µM, KB-V1 cytotox 2.06µM, MCF10A rereplic 2.06µM, SW480 rereplic inconclusive
CCN(C(=O)CSc1nc2scc(-c3ccccc3)c2c(=O)n1C)C1CCS(=O)(=O)C1 (stereo not given)	none
CCCCn1c(N)c(N(CC(C)C)C(=O)Cc2ccc3c(c2)OCCO3)c(=O)[nH]c1=O	none
O=C(CSc1nnc(Cc2cccs2)n1C1CCCCC1)N1CCCc2ccccc21	HT1080 IDH1KD tx inconclusive, KB-3-1 tox inconclusive, KB-V1 cytotox 21µM, MCF10A rereplic inconclusive, SW480 rereplic inconclusive
O=c1c2ccccc2ncn1Cc1nc2ccccc2s1	none
COc1ccc(NC(=O)c2c(Cl)n(C)c3ccccc23)cc1	HT1080 IDH1KD tx inconclusive, KB-3-1 tox 2.91µM, HT1080-NT tox 18.4µM, KB-V1 cytotox 5.8µM, MCF10A rereplic 16.4µM, SW480 rereplic inconclusive
